# RORgamma inh – blocks mouse ROR gamma transcriptional activity; Drosophila S2 Gal4-RORgamma UAS-luciferase reporter, 20 h; P51450; Potency, µM (doses to about 53.6 µM), inactives show at the highest dose activity change, negative = inhibition, usual class: inhibitors; hit rate 5.4% among 310,000; also: nearly all actives have a fitted effect of over 60% in size
# Target sequence (P51450 whole entry, looked up, the tested form may be a part): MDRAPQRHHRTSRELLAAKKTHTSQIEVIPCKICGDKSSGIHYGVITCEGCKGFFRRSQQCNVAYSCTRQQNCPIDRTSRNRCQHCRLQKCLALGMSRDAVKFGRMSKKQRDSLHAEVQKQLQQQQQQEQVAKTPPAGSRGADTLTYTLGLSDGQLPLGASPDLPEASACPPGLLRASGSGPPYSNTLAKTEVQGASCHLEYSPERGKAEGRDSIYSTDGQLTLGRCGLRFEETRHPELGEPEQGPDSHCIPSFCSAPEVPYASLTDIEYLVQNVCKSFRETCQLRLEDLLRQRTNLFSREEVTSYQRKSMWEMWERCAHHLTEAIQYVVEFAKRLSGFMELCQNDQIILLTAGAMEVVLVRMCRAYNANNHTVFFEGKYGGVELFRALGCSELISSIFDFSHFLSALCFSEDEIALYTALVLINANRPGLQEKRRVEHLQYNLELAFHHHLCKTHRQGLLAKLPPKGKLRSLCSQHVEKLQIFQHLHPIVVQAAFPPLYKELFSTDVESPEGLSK
#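 Stably transfected Drosophila Schneider cells are the test system, with ROR gamma fused to Gal4 and luciferase under UAS control; luminescence is read after 20 hr of 700 uM copper sulfate induction at ambient temperature.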
# PLK1 PBD inh – inhibitors of human PLK1 polo-box domain binding | P53350 | Plk1 PBD binding of FITC phosphopeptide, fluorescence polarization | Potency, µM, without a hit: max response, negative = inhibition, actives largely listed as inhibitors | hit rate 2.8% among 360,000 | AID 720504; also: series mostly up to about 57 µM; nearly all actives have a fitted effect of over 65% in size
# Gal4-VP16 FLuc – Gal4-VP16 reporter inhibition counter-screen; Drosophila S2 Gal4-VP16 UAS-luciferase, luminescence, 20 h; Potency, µM (series often up to 53.6 µM), inactives show at the highest dose activity, negative = inhibition, actives largely listed as inhibitors; hit rate 3.5% among 310,000;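 also: Gal4-VP16 expression switched on by copper sulfate through the metallothionein promoter; nearly all actives have a fitted effect of over 50% in size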
# Sfp inh – inhibitors of Bacillus subtilis Sfp phosphopantetheinyl transferase. Q9F4F7. Biochemical Sfp PPTase activity, qHTS. Potency, µM, without a hit: largest response in the series, negative = inhibition, most hits filed as inhibitors. AID 1490. hit rate 3.5% among 310,000;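 also: the enzyme is Sfp with the accession as filed and its product quenches rhodamine fluorescence; 0% = enzyme reaction without inhibitor and -100% = no enzyme wells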
#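 After 15 min at room temperature with compound, 15 nM Sfp received 5 uM rhodamine-CoA plus 12.5 uM BHQ-2-ybbR (50 mM Hepes pH 7.6, 10 mM MgCl2). Rate came from the fluorescence difference over 30 min, ex 525/em 598 nm.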
# ALDH1A1 block – blocks purified human ALDH1A1 activity; P00352; Potency, µM (top dose mostly 75.3 µM), inactives show at the highest dose activity, negative = inhibition, hits mostly inhibitors; AID 1030; Purified ALDH1A1, NADH fluorescence, propionaldehyde substrate; hit rate 7.3% among 220,000; active = well fitted inhibition curve with a large enough effect, not every such curve was filed as active; inconclusive = small, poorly fitted or top-dose-only effect, or another doubt; inactive = no such curve, though single readings can be large or run the other way;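 also: plate controls were no enzyme wells and a reference inhibitor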
# Active calls of the source: *; ? = inconclusive; · = not tested or not shown; [ ] = remark or other dose. Compounds with a hit are over-represented: about 12% of the library has one in this group of screens. Unless noted, calls follow the shape of the dose curve; as a rule, active = well fitted curve in the direction sought with a large enough effect; inconclusive = small, poorly fitted or top-dose-only effect, or another doubt; inactive = no such curve, though single readings can be large; an effect the other way counts as inactive or inconclusive. Unless noted, % is scaled to controls: 0 for no effect and ±100 for the full control effect; potency is read from the fitted curve at half-maximal effect.
SMILES,RORgamma inh,PLK1 PBD inh,Gal4-VP16 FLuc,Sfp inh,ALDH1A1 block
C=CCn1c(Sc2ncc([N+](=O)[O-])s2)n[nH]c1=O,4.5µM*,1.2µM*,4µM*,10µM*,2µM*
CC(C)Sc1nnc(NC(=O)c2ccc3c(c2)OCO3)s1,-41%,-12%,-15%,3%,·
Cc1ccc(/C=C2\SC(=S)N(CCCC(=O)N3CCOCC3)C2=O)cc1,3.2µM*,-4%,?,-28%,·
COc1cccc2oc(SC)cc(=O)c12,32µM*,·,?,-5%,?
Cc1cc(C)cc(OCC(=O)OCC(=O)NCc2ccco2)c1,5%,-4%,4%,-4%,35µM*
Cc1cccn2c(=O)c(-c3nnn[nH]3)cnc12,-15%,·,-1%,?,·
COc1ccc(/C=N/N=C2/NC(=O)C(CC(=O)O)S2)cc1OS(=O)(=O)c1ccccc1 (stereo not given),0%,-8%,1%,5%,?
COc1cc(/C=C(\C#N)C(=O)N2CCOCC2)cc(Br)c1O,9%,21µM*,-2%,-8%,?
COc1c(C)cc(C(O)c2ncc(-c3ccc4ccccc4c3)[nH]2)cc1C (stereo not given),·,3%,·,·,·
Clc1ccc(-n2nnnc2Sc2ncnc3sccc23)cc1,·,8.4µM*,·,·,·
CCN1CCN(c2cc(C)c3cc(NC(=S)N4CCN(c5ccccc5F)CC4)ccc3n2)CC1,13µM*,2%,?,-6%,13µM*
COc1ccc(N2CC(C(=O)N/N=C/c3cc([N+](=O)[O-])ccc3O)CC2=O)cc1 (stereo not given),5.6µM*,2%,18µM*,26%,?
Cc1ccc(CN2C(=O)C3CCCN3c3ccc(S(=O)(=O)N4CCOCC4)cc32)cc1 (stereo not given),-16%,·,-3%,21%,14µM*
Cc1ccsc1/C=N/NC(=O)c1cccs1,10µM*,-13%,13µM*,2%,2%
CC[n+]1c(/C=C(\C)Nc2ccccc2)sc2ccccc21,-1%[10 µM],-5%,4%,56µM*,-7%
COc1ccccc1Nc1nc(-c2sc(NC(=O)C(C)(C)C)nc2C)cs1,?,-18%,6.3µM*,-14%,?
Cc1ccc(S(=O)(=O)NCC2CCC(C(=O)NCc3ccc4c(c3)OCO4)CC2)cc1 (stereo not given),3%,-2%,-7%,-21%,7.1µM*
Cc1ccc(C)c(NC(=S)Nc2cccnc2)c1,?,-16%,-5%,-12%,-2%
CCOC(=O)c1cccc(NC(=O)CCS(=O)(=O)c2cccs2)c1,?,-9%,-2%,17%,20µM*
CCCCCCC(=O)Nc1cc2c(C)cc(=O)oc2cc1C,27%,-12%,-2%,-17%,5µM*
Cc1ccc[n+](C(C(=S)NCc2ccco2)=C([O-])c2ccccc2Cl)c1,·,2%,·,·,·
CCCCN1CCC[C@H]1CNC(=O)c1cc(C#N)c2ccccc2c1OC,-16%,·,-4%,1%,·
CCC1S/C(=N/N=C/c2ccco2)N(Cc2ccc(F)cc2)C1=O (stereo not given),26%,-17%,0%,-21%,·
Cc1ccc2nc(-c3ccc(Cl)cc3)c(Cc3ccccn3)n2c1,·,-17%,·,·,·
CC1NC2(C(=O)N(Cc3ccccc3)c3ccccc32)C2C(=O)N(c3ccccc3)C(=O)C12 (stereo not given),35%,-3%,3%,2%,14µM*
SMILES,RORgamma inh,PLK1 PBD inh,Gal4-VP16 FLuc,Sfp inh,ALDH1A1 block
CC(=O)Nc1ccc(S(=O)(=O)NNC(=S)NCc2ccco2)cc1,11µM*,-5%,-28%,45µM*,·
CCCOc1ccccc1/C=C1/C(=O)ON=C1C,0%,3µM*,0%,56µM*,·
CCNC(=S)NNc1nc(N2CCOCC2)nc(N2CCOCC2)n1,-1%,-9%,-3%,14µM*,14%
CCCc1cc(=O)[nH]c(SCC(=O)N(C)Cc2ccccc2)n1,4%,-14%,-2%,2%,-6%
O=C1NC(=O)/C(=C\c2ccccc2OCc2ccccc2)S1,12%,?,-5%,10%,?
CCOC(=O)c1csc(N)c1-c1ccc([N+](=O)[O-])cc1,2%,?,-3%,50µM*,·
COC(=O)c1nccc2c1[nH]c1ccccc12,·,4%,·,·,·
O=C(NCCc1ccccc1Cl)C1CCC(=O)N(CC2CCCCC2)C1 (stereo not given),13%,-7%,-18%,2%,·
CN(C)c1ncc2ncc(=O)n(C)c2n1,-23%,·,-14%,-8%,?
Cn1cc([N+](=O)[O-])c(C(=O)Nc2cc(Oc3cccnc3)cc([N+](=O)[O-])c2)n1,?,-5%,-2%,-9%,13µM*
CSc1sc2ccccc2[n+]1CCCS(=O)(=O)[O-],-20%,?,-4%,18µM*,-14%
COc1ccc(CCN(Cc2cc3ccc(C)cc3n3nnnc23)C(C)=O)cc1OC,-4%,3.4µM*,-10%,9%,-1%
O=C(COc1ccc(Cl)cc1)OCC(=O)N1CCOCC1,·,-1%,·,·,·
O=C(CCC(=O)Nc1ccc(F)cc1)N/N=C/c1ccncc1,-4%,-6%,-8%,45µM*,3%
COc1cccc(-c2ccc(CN3C(C(C)C)C(=O)N(Cc4cn(CCC5OCCO5)nn4)CCS3(=O)=O)cc2)c1OC (stereo not given),·,2%,·,·,·
CC(=O)c1ccc(OCC(=O)OCC(=O)c2ccc(S(=O)(=O)N3CCCCC3)cc2)cc1,·,-3%,·,·,·
O=C(c1cn(-c2ccccc2)nc1-c1cccnc1)N1CCN(S(=O)(=O)c2ccc(Cl)cc2)CC1,·,4%,·,·,·
Nc1ncnc2c1ncn2[C@@H]1O[C@H](C(=O)N[C@@H](CO)Cc2ccccc2)[C@@H](O)[C@H]1O,·,3%,·,·,·
COc1ccc(C(=O)Nc2ccccc2C(=O)NC(Cc2ccc(O)cc2)C(=O)NNC(=O)c2ccccc2Cl)cc1 (stereo not given),-69%,-5%,?,45µM*,5%
CCN1CCN(Cc2ccc(NC(=O)c3cc(NC(=O)C(=O)c4c[nH]c5ccccc45)cc(OC)c3)cc2C(F)(F)F)CC1,?,-8%,?,50µM*,·
O=c1n(-c2ccccc2)c(=O)n2n1CC[C@H]1/C(=N\OCc3ccccc3)[C@H]3O[C@@H]3[C@@H](O)[C@@H]12,-2%[10 µM],·,-6%[10 µM],5%,3%[13.5 µM]
CCCNC(=O)c1ccc(N2CCC3(CC2)CC(c2ccccc2)=NO3)c(NC(=O)c2ccccc2)c1,-8%,0%,1%,56µM*,·
Cn1c(SCC(=O)c2ccc(O)c(O)c2)nnc1-c1ccccc1,0%,-2%,6%,79µM*,·
O=C(c1ccco1)N1CCN(Cc2cn[nH]c2-c2ccc(F)cc2F)CC1,-2%,-12%,9%,4%,?
